From PubChem BioAssay (Tox21)
Inconclusive results are not listed. Entries that show only a call come without a potency. Active and inactive are the calls of the source. The call rests on the fitted dose curve; in most records, active means well fitted cell-killing curve with a large enough effect in the repeat runs; inconclusive means weak or mixed curves, or effect the other way; inactive means no such curve, though single readings can be large or run the other way. Positions of bridges follow the written chain, without caps; N, C: chain ends. Non-standard residues stand in square brackets, D forms with d. Residues, ends and D or L forms follow the SMILES beside them. *: point of attachment. X2 = CC[C@H](C)CCCCC(=O)*; Orn = NCCC[C@H](N)C(=O)O; Dab = NCC[C@H](N)C(=O)O; Mpa = O=C(O)CCS

Assay: qHTS assay to identify small molecule antagonists of the thyroid receptor (TR) signaling pathway - cell viability counter screen (AID 743064); further: nearly all actives have a fitted effect of over 50% in size
Conditions: GH3.TRE-Luc viability, CellTiter-Fluor, 24 h; series mostly up to 70.3 µM
Summary of the method: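 Viability of T3-stimulated (1 nM final) GH3.TRE-Luc cells is measured by CellTiter-Fluor fluorescence after 23.5 h compound exposure at 37 °C plus 30 min reagent incubation.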
Potency means the concentration at half of the fitted maximal effect.

Row | SMILES | Potency
1 | O=C(O)c1cccc(/C=C2/C[C@@H]3[C@@H](/C=C/[C@@H](O)C4CCCCC4)[C@H](O)C[C@@H]3O2)c1 | inactive
2 | CC1(C)S[C@@H]2[C@H](NC(=O)[C@H](N)c3ccccc3)C(=O)N2[C@H]1C(=O)OCOC(=O)[C@@H]1N2C(=O)C[C@H]2S(=O)(=O)C1(C)C | inactive
3 | NCCC(=O)[N-][C@@H](Cc1cnc[nH]1)C(=O)O.[Zn] | inactive
4 | OC[C@H]1O[C@@H](n2cnc3c2NC=NC[C@H]3O)C[C@@H]1O | inactive
5 | O=P(O)(O)OC(CO)CO | inactive
6 | CCCCCCCCCCCCCCCC(=O)O[C@@H]1[C@@H](O)[C@@H](O)[C@@H]([C@H](NC(=O)[C@@H]2C[C@@H](CCC)CN2C)[C@H](C)Cl)O[C@@H]1SC | inactive
7 | CC(=O)O[C@H]1C[C@@]2(C)[C@@H](C[C@@H](O)[C@H]3[C@@]4(C)CC[C@@H](O)[C@@H](C)[C@@H]4CC[C@@]32C)/C1=C(\CCC=C(C)C)C(=O)O | inactive
8 | CC1=C[C@H](O)CC(C)(C)[C@H]1/C=C/C(C)=C/C=C/C(C)=C/C=C/C=C(C)/C=C/C=C(C)/C=C/C1=C(C)C[C@@H](O)CC1(C)C | 23.7 µM (active)
9 | C[C@H](CSC(=O)c1ccccc1)C(=O)N1C[C@@H](Sc2ccccc2)C[C@H]1C(=O)O | inactive
10 | O=S(O)CNc1ccc(S(=O)(=O)c2ccc(NCS(=O)O)cc2)cc1 | inactive
11 | CC(=O)O[C@H]1C[C@@H]2CC[C@@H]3[C@H](CC[C@@]4(C)[C@H]3C[C@H](N3CC[N+](C)(C)CC3)[C@@H]4OC(C)=O)[C@@]2(C)C[C@@H]1N1CC[N+](C)(C)CC1 | inactive
12 | O=C1O[C@H]2[C@H](O)[C@@H]1OC(O)[C@H]2O (stereo partly specified) | inactive
13 | CC(=O)Nc1ccc(NC(=S)NC(=O)c2ccc(C(C)(C)C)cc2)cc1 | 8.41 µM (active)
14 | CCSc1ccc2c(c1)N(CCCN1CCN(C)CC1)c1ccccc1S2 | inactive
15 | CC[C@H]1OC(=O)[C@H](C)[C@@H](O[C@H]2C[C@@](C)(OC)[C@@H](O)[C@H](C)O2)[C@H](C)[C@@H](O[C@@H]2O[C@H](C)C[C@H](N(C)C)[C@H]2O)[C@](C)(O)C[C@@H](C)[C@@H]2N[C@@H](COCCOC)O[C@@H]([C@H]2C)[C@]1(C)O | inactive
16 | O=C(O)c1ccc(OCCn2ccnc2)cc1 | inactive
17 | CC1=C(/C=C/C(C)=C/C=C/C(C)=C/C=C/C=C(C)/C=C/C=C(C)/C=C/C2=C(C)C[C@@H](O)CC2(C)C)C(C)(C)C[C@H](O)C1 | 29.8 µM (active)
18 | CO[C@@H]1[C@@H](O[C@@H]2O[C@H](C)[C@@H](O[C@H]3C[C@@](C)(O)[C@@H](OC(=O)CC(C)C)[C@H](C)O3)[C@H](N(C)C)[C@H]2O)[C@@H](CC=O)C[C@@H](C)[C@@H](O)/C=C/C=C/C[C@@H](C)OC(=O)C[C@H]1O | inactive
19 | CCN(CC)CCOc1ccc2nc(N(C)C)sc2c1 | inactive
20 | COc1cc([C@@H]2c3cc4c(cc3C(O[C@@H]3O[C@@H]5COC(c6cccs6)O[C@H]5[C@H](O)[C@H]3O)C3COC(=O)[C@@H]32)OCO4)cc(OC)c1O (stereo partly specified) | 2.37 µM (active)
21 | COCC1=C(C(=O)OC(C)OC(=O)OC(C)C)N2C(=O)[C@@H](NC(=O)/C(=N\OC)c3csc(N)n3)[C@H]2SC1 (stereo partly specified) | inactive
22 | CC1=C(/C=C/C(C)=C/C=C/C(C)=C/C=C/C=C(C)/C=C/C=C(C)/C=C/C2=C(C)C(=O)CCC2(C)C)C(C)(C)CCC1=O | inactive
23 | CC[C@H](C)CCCCC(=O)N[C@@H](CCN)C(=O)N[C@H](C(=O)N[C@@H](CCN)C(=O)N[C@H]1CCNC(=O)[C@H]([C@@H](C)O)NC(=O)[C@H](CCN)NC(=O)[C@H](CCN)NC(=O)[C@H](CC(C)C)NC(=O)[C@@H](CC(C)C)NC(=O)[C@H](CCN)NC1=O)[C@@H](C)O (X2-[Dab]T[Dab][Dab][Dab][dL]L[Dab][Dab]T; lactam 4-C) | inactive
24 | O=C(NCCNCC(O)COc1ccc(O)cc1)N1CCOCC1 (stereo unspecified) | inactive
25 | CCOc1ccc(C[C@H]2NC(=O)CCSSC[C@@H](C(=O)N3CCC[C@H]3C(=O)N[C@@H](CCCN)C(=O)NCC(N)=O)NC(=O)[C@H](CC(N)=O)NC(=O)[C@H]([C@@H](C)O)NC(=O)[C@H]([C@@H](C)CC)NC2=O)cc1 ([Mpa][dY](Et)ITNCP[Orn]G-NH2; disulfide 1-6) | inactive
26 | CC(C)CN(C[C@@H](O)[C@H](Cc1ccccc1)NC(=O)O[C@H]1CO[C@H]2OCC[C@H]21)S(=O)(=O)c1ccc(N)cc1 | inactive
